SKKanGAS inh: inhibitors of SKKanGAS S. pyogenes growth in kanamycin (SK-promoter or general growth effect). BacTiter-Glo, 6 h. inhibition, % at 7.5 µM. hit rate 1.3% among 300,000;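 active = mean replicate score, as percent of positive control median, at least 50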;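 note: strain carries kanamycin resistance gene driven by streptokinase promoter and grows in 40 µg/ml kanamycin; loss of luminescence reflects streptokinase promoter inhibition or plain growth inhibition; 0% = median of DMSO wells and 100% = positive control at its reference dose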
PfHsp90 set2: inhibits growth of yeast expressing Plasmodium falciparum Hsp90. S. cerevisiae expressing PfHsp90, BacTiter-Glo ATP, 48 h; yeast lacking PDR1 and PDR3 efflux regulators. inhibition, % at 9.4 µM. hit rate 0.32% among 310,000. AID 504621;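 active = every replicate shows inhibition above about 80%, whatever the replicate mean, limit read from the data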;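 note: 0% = DMSO neutral controls and 100% = 20 µM radicicol positive controls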
tim23-1 inh: tim23-1 yeast growth inhibition | inhibition, % at 20 µM | hit rate 1.3% among 330,000 | S. cerevisiae tim23-1 growth, BacTiter-Glo luminescence, 24 h;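 active = growth inhibition of the mutant yeast at or above 50%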;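 note: temperature-sensitive mutant grown at 25 °C; plate controls were DMSO-treated mutant yeast for no effect and medium wells lacking yeast for full effect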
tim10-1 inh: inhibits growth of tim10-1 mutant yeast; S. cerevisiae tim10-1 ts strain growth, BacTiter-Glo, 24 h; inhibition, % at 20 µM; hit rate 2.2% among 330,000; AID 463190;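 active = inhibition of at least 40%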;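 note: mutant grown at 25 °C; 0% = DMSO wells with yeast and 100% = wells holding no yeast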
NALP3 yeast inh: NALP3 inhibition in yeast | Yeast reconstituted NLRP3/ASC/caspase-1, beta-gal luminescence, 24 h | inhibition, % at 10 µM | hit rate 0.39% among 330,000 | AID 2825;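 active = inhibition of 50% or more; inactive = inhibition below 50%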;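 note: plate controls were induced DMSO wells for no effect and uninduced yeast grown without galactose for full effect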
TIM10 inh: TIM10 yeast growth inhibition; S. cerevisiae TIM10 strain growth, BacTiter-Glo luminescence, 24 h; inhibition, % at 10 µM; hit rate 1.4% among 330,000;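 active = inhibition of 40% or more at the single tested concentration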;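 note: wild-type TIM10 isogenic control strain grown at permissive 25 °C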
NALP3 yeast conf: confirmation of NALP3 inhibitors in yeast; shares compounds with NALP3 yeast inh; yeast expressing human NALP3, luminescence; inhibition, % at 10 µM; hit rate 81% among 1,300; in the data active = inhibition above about 48%
Casp1-ASC yeast: active in yeast caspase-1-ASC counter-screen for NALP3 inhibitors. inhibition, % at 10 µM. yeast expressing Caspase-1-ASC, luminescence counter screen. shares compounds with NALP3 yeast inh. hit rate 66% among 1,000
NALP3 yeast rt: retest-confirmed inhibitor of NALP3 in yeast. yeast expressing human NALP3, luminescence read-out. hit rate 53% among 1,000. inhibition, % at 10 µM. shares compounds with NALP3 yeast inh. AID 488794
tim10-1 confirm: confirmation of tim10-1 mutant yeast growth inhibitors | shares compounds with tim10-1 inh | S. cerevisiae tim10-1 ts strain growth, BacTiter-Glo, 24 h | inhibition, % at 20 µM | hit rate 56% among 7,400;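 active = inhibition of yeast growth at or above a set limit in either of two repeat tests at 20 µM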;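 note: tim10-1 mutant grown at permissive 25 °C to find synthetic lethal compounds; 0% = DMSO yeast wells and 100% = medium wells without yeast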
* = called active by the depositor. This is a sample that favours compounds with a hit; in the whole collection about 4.5% have one here. Cut-off read from the data, not from the text of the source, unless noted: active = inhibition above about 50%; inactive = the rest.

What do the screens show for `C[C@@H](N)C(=O)NC[C@H]1CC[C@H](C(=O)N[C@@H](Cc2ccccc2)C(=O)O)CC1`?
SKKanGAS inh: 13; PfHsp90 set2: -3; tim23-1 inh: -6; tim10-1 inh: -9; NALP3 yeast inh: 62*; TIM10 inh: 13; NALP3 yeast conf: 76*; Casp1-ASC yeast: 58*; NALP3 yeast rt: 63*

Results for O=c1c2cc(Cl)ccc2nc(-c2ccc([N+](=O)[O-])cc2)n1O ?
SKKanGAS inh: 5; PfHsp90 set2: 2; tim23-1 inh: 37; tim10-1 inh: 2; NALP3 yeast inh: 65*; TIM10 inh: -2; NALP3 yeast conf: 68*; Casp1-ASC yeast: 38; NALP3 yeast rt: 58*

What do the screens show for `CCOC(=O)N1CCN(C(=O)Nc2ccc3nc(C)sc3c2)CC1`?
SKKanGAS inh: 5; PfHsp90 set2: -8; tim23-1 inh: -4; tim10-1 inh: -3; NALP3 yeast inh: -6; TIM10 inh: 6

Results for Nc1nc(-c2ccccc2)c(-c2ccc([N+](=O)[O-])cc2)s1 ?
SKKanGAS inh: -1; PfHsp90 set2: 1; tim23-1 inh: 38; tim10-1 inh: 46*; NALP3 yeast inh: 95*; TIM10 inh: 26; NALP3 yeast conf: 98*; Casp1-ASC yeast: 98*; NALP3 yeast rt: 95*; tim10-1 confirm: 16

What do the screens show for `O=C(C1CCN(S(=O)(=O)c2cccc3nsnc23)CC1)N1CCn2c1nc1ccccc12`?
SKKanGAS inh: 1; PfHsp90 set2: 1; tim23-1 inh: 30; tim10-1 inh: 42*; NALP3 yeast inh: 74*; TIM10 inh: 32; NALP3 yeast conf: 75*; Casp1-ASC yeast: 66*; NALP3 yeast rt: 75*; tim10-1 confirm: 26

What do the screens show for `COc1ccc([N+](=O)[O-])cc1C1NN=C(c2ccccc2O)S1` (stereo not given)?
SKKanGAS inh: -3; tim23-1 inh: -1; tim10-1 inh: 3; NALP3 yeast inh: 8; TIM10 inh: -1

What do the screens show for `CC(C)(C)OC(=O)N1CCN(c2ccc(NC(=O)c3ccco3)cc2)CC1`?
SKKanGAS inh: -2; PfHsp90 set2: 13; tim23-1 inh: 24; tim10-1 inh: 16; NALP3 yeast inh: 25; TIM10 inh: 11

How did Cc1ccc(C(=O)Nc2nc3ccccc3[nH]2)cc1 do in these assays?
PfHsp90 set2: 29; tim23-1 inh: 9; tim10-1 inh: -20; NALP3 yeast inh: 29; TIM10 inh: 4

What do the screens show for `O=C(CCNS(=O)(=O)c1ccc(Cl)cc1)N1CCN(c2ncccn2)CC1`?
PfHsp90 set2: -5; tim23-1 inh: 10; tim10-1 inh: -2; NALP3 yeast inh: 16; TIM10 inh: 2

How did C/C(CCC12CC3CC(CC(C3)C1)C2)=N\NC(N)=S do in these assays?
SKKanGAS inh: 0; PfHsp90 set2: 10; tim23-1 inh: 45; tim10-1 inh: 58*; NALP3 yeast inh: 58*; TIM10 inh: 4; NALP3 yeast conf: 50*; Casp1-ASC yeast: 70*; NALP3 yeast rt: 41; tim10-1 confirm: -11

How did CCCSc1nc2c(cnn2-c2ccc(C)cc2)c(=O)[nH]1 do in these assays?
SKKanGAS inh: 14; PfHsp90 set2: -6; tim23-1 inh: 9; tim10-1 inh: 14; NALP3 yeast inh: 16; TIM10 inh: -13

What do the screens show for `C=C(C)CSc1nc2sc3c(c2c(=O)n1-c1ccc(OC)cc1)CCN(C)C3`?
SKKanGAS inh: 8; tim23-1 inh: -13; tim10-1 inh: -30; NALP3 yeast inh: 12; TIM10 inh: 3

What do the screens show for `O=c1cc(CSc2ccc(Cl)cc2)nc(-c2ccccn2)[nH]1`?
SKKanGAS inh: 97*; PfHsp90 set2: 105*; tim23-1 inh: 25; tim10-1 inh: 27; NALP3 yeast inh: 64*; TIM10 inh: -33; NALP3 yeast conf: 84*; Casp1-ASC yeast: 97*; NALP3 yeast rt: 91*

How did O=C(Nc1nccs1)c1ccc(Br)c(S(=O)(=O)N2CCOCC2)c1 do in these assays?
SKKanGAS inh: 6; PfHsp90 set2: -1; tim23-1 inh: 29; tim10-1 inh: 48*; NALP3 yeast inh: -18; TIM10 inh: 8; tim10-1 confirm: 32*

What do the screens show for `Cc1ccc(-c2c[nH]c(=S)n2-c2ccccc2F)cc1`?
SKKanGAS inh: 5; PfHsp90 set2: -9; tim23-1 inh: 5; tim10-1 inh: 26; NALP3 yeast inh: 55*; TIM10 inh: 16; NALP3 yeast conf: 38

How did CCCN(C(=O)Cn1c(C(F)(F)F)nc2ccccc21)C1CCS(=O)(=O)C1 (stereo not given) do in these assays?
SKKanGAS inh: 4; PfHsp90 set2: 2; tim23-1 inh: 0; tim10-1 inh: 3; NALP3 yeast inh: 4; TIM10 inh: 3

Results for COc1ccc(NC(=O)COc2ccc(/C=C/c3cc[n+](C)cc3)cc2OC)cc1 ?
SKKanGAS inh: 3; PfHsp90 set2: 4; tim23-1 inh: -21; tim10-1 inh: 0; NALP3 yeast inh: -17; TIM10 inh: -10

What do the screens show for `Cc1nn(-c2c(Cl)cc(Cl)cc2Cl)c(=O)c2ccccc12`?
SKKanGAS inh: 11; PfHsp90 set2: 4; tim23-1 inh: 34; tim10-1 inh: 14; NALP3 yeast inh: 63*; TIM10 inh: -1; NALP3 yeast conf: 73*; Casp1-ASC yeast: 59*; NALP3 yeast rt: 53*

Results for COc1cccc(NC2=C(NCCO)C(=O)c3ccccc3C2=O)c1 ?
SKKanGAS inh: 6; PfHsp90 set2: 0; tim23-1 inh: 25; tim10-1 inh: 14; NALP3 yeast inh: 16; TIM10 inh: 14

What do the screens show for `CC(C)(C)c1ccc(C(=O)Nc2cccc(-n3cnnn3)c2)cc1`?
SKKanGAS inh: -9; PfHsp90 set2: 3; tim23-1 inh: 45; tim10-1 inh: 28; NALP3 yeast inh: 52*; TIM10 inh: 21; NALP3 yeast conf: 65*; Casp1-ASC yeast: 58*; NALP3 yeast rt: 27

How did Cn1c(/C=C/N(Cc2ccccc2)c2ccccc2)c([N+](=O)[O-])c(=O)n(C)c1=O do in these assays?
SKKanGAS inh: 8; PfHsp90 set2: -12; tim23-1 inh: 15; tim10-1 inh: 22; NALP3 yeast inh: -117; TIM10 inh: 13; NALP3 yeast conf: -22
